# Experimental data: PubChem BioAssay (NCATS)
# Values without a mark were called inactive. Inconclusive results are not listed. A call without a number means that no potency is given here. Calls of active or inactive are those of the source. Unless noted, the call rests on the fitted dose curve; in most records, active means well fitted curve in the direction sought with a large enough effect; inconclusive means small, poorly fitted or top-dose-only effect, or another doubt; inactive means no such curve, though single readings can be large; an effect the other way counts as inactive or inconclusive.
# Experiments:
# [1] = target: Rap guanine nucleotide exchange factor 3 (Homo sapiens) (UniProt O95398); assay: Confirmatory qHTS for agonist of cAMP-regulated guanine nucleotide exchange factor 3 (EPAC1) (AID 1645881);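 further: EPAC1 catalysed release of BODIPY-GDP from Rap1B seen as fluorescence loss; nearly all actives have a fitted effect of over 75% in size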
# Rap guanine nucleotide exchange factor 3 (Homo sapiens), sequence (O95398 whole entry, looked up): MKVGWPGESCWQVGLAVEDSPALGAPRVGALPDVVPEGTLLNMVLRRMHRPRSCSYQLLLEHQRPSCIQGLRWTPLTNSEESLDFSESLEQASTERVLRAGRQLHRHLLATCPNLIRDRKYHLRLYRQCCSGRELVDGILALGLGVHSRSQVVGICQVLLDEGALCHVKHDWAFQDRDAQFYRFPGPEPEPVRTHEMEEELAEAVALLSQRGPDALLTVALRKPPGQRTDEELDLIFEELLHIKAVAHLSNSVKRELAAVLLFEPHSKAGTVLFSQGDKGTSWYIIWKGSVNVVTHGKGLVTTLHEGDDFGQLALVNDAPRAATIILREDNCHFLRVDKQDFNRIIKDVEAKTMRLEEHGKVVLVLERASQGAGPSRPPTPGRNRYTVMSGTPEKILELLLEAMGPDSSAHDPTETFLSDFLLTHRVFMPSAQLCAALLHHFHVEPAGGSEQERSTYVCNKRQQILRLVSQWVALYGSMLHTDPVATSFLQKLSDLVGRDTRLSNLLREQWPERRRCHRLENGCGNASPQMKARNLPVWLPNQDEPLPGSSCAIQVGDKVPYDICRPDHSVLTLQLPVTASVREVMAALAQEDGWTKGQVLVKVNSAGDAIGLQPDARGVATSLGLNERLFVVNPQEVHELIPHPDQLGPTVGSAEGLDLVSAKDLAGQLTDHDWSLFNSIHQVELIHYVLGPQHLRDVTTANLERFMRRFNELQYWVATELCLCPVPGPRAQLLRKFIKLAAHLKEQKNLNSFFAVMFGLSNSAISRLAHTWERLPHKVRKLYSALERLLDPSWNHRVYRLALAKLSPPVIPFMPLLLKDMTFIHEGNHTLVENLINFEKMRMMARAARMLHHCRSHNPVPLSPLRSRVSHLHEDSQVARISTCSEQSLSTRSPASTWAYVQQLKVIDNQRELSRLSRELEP
# [2] = target: Rap guanine nucleotide exchange factor 4 (Homo sapiens) (UniProt Q8WZA2); assay: Confirmatory qHTS for agonist of cAMP-regulated guanine nucleotide exchange factor 4 (EPAC2) (AID 1645884);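 further: nucleotide exchange releases bodipy-GDP from Rap1 and this lowers its fluorescence; nearly all actives have a fitted effect of over 65% in size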
# Rap guanine nucleotide exchange factor 4 (Homo sapiens), sequence (Q8WZA2 whole entry, looked up): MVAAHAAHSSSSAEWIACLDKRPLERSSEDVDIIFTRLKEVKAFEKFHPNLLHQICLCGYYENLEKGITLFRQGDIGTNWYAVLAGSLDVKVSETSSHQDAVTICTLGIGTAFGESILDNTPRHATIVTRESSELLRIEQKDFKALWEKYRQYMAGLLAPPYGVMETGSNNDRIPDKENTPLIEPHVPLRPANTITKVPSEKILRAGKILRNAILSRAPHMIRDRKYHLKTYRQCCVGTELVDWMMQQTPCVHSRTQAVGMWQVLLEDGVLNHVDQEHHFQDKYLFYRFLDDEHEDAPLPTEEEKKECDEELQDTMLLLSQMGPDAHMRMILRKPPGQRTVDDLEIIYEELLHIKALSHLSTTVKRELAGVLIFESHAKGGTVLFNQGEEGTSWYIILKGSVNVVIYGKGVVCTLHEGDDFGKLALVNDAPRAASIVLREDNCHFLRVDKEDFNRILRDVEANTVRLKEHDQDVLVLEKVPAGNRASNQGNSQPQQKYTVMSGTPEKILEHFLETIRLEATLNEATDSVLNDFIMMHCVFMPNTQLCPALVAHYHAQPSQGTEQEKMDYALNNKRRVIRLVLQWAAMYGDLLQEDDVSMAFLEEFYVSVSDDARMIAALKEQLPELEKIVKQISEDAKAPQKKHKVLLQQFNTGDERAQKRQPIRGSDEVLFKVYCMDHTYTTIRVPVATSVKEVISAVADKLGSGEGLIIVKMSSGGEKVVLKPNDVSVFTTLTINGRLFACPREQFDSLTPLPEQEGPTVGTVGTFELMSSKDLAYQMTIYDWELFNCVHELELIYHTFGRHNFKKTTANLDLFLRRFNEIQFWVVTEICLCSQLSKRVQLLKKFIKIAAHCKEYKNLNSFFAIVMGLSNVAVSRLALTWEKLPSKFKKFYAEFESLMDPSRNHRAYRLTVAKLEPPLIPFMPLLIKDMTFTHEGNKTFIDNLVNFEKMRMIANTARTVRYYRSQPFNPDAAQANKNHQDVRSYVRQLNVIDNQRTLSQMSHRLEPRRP
# [3] = target: Rap guanine nucleotide exchange factor 4 (Homo sapiens) (UniProt Q8WZA2); assay: Confirmatory qHTS for antagonist of cAMP-regulated guanine nucleotide exchange factor 4 (EPAC2) (AID 1645885); further: nearly all actives have a fitted effect of over 25% in size; further: potency means the concentration at half of the fitted maximal effect
# [4] = target: Rap guanine nucleotide exchange factor 3 (Homo sapiens) (UniProt O95398); assay: Counterscreen qHTS for agonist of cAMP-regulated guanine nucleotide exchange factor 3 (EPAC1) (AID 1645889); further: nearly all actives have a fitted effect of over 40% in size
# In short: (§1)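 Rap1B–BODIPY-GDP (250 nM) with 50 uM GDP; compounds pin-transferred to 9.74 nM–152 uM final (activator) or from 7.32 nM upwards (inhibitor). Fluorescence Ex/Em 480/540 nm read at 5 and 30 min, then after adding cAMP or buffer, at room temperature.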
# [5] = target: Rap guanine nucleotide exchange factor 3 (Homo sapiens) (UniProt O95398); assay: Counterscreen qHTS for antagonist of cAMP-regulated guanine nucleotide exchange factor 3 (EPAC1) (AID 1645888);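 further: fluorescence loss as bound BODIPY-GDP is released from Rap1B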
# In short: as §1
# [6] = target: DNA dC->dU-editing enzyme APOBEC-3G (Homo sapiens) (UniProt Q9HC16); assay: qHTS for inhibitors of Vif-A3G interactions: Validation (AID 588379)
# DNA dC->dU-editing enzyme APOBEC-3G (Homo sapiens), sequence (Q9HC16 whole entry, looked up): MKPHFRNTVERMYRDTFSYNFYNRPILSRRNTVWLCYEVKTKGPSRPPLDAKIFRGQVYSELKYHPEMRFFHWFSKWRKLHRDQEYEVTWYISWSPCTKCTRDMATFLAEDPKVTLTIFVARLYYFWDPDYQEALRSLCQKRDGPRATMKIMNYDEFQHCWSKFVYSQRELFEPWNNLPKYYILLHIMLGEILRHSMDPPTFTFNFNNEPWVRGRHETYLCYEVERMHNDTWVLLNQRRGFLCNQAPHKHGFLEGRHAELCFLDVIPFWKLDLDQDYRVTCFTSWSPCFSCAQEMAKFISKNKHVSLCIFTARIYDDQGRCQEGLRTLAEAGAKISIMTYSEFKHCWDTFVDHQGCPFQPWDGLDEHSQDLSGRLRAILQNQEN
# In short: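 HeLa cells stably expressing Vif and A3G-eYFP, 700 cells/well, incubated overnight at 37 deg C, then exposed to compound overnight at 37 deg C. Inhibition of Vif-mediated degradation read as increased yellow fluorescence (Ex 488/Em 500-530) by laser-scanning cytometry.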
# [7] = target: Lysosomal acid glucosylceramidase (Homo sapiens) (UniProt P04062); assay: Glucocerebrosidase-p2 (AID 348; in the data active means potency below about 10 µM; further: potency means the concentration at half of the fitted maximal effect); details: purified GBA, blue fluorogenic substrate, 40 min
# Lysosomal acid glucosylceramidase (Homo sapiens), sequence (P04062 whole entry, looked up): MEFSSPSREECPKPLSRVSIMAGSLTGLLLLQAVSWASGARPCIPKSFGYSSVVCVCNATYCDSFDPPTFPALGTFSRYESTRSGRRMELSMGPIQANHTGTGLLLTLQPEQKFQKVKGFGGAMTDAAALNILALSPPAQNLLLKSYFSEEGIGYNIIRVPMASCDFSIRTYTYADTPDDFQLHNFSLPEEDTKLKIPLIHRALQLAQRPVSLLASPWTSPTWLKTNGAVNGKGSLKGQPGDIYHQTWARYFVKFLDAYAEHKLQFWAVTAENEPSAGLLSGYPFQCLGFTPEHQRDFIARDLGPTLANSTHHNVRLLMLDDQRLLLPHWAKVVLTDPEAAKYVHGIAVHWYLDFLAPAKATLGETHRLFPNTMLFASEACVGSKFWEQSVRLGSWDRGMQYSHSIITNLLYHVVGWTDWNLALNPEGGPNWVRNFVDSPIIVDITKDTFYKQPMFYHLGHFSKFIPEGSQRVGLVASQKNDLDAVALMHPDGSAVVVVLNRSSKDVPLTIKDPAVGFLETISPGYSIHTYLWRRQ
# In short: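 Compounds titrated from 0.6 nM upwards against 0.2 nM enzyme in pH 5.9 citric acid/KH2PO4, taurocholate, tween-20; blue fluorogenic substrate 80 uM, 40 min room temperature, stopped and read Ex 365/Em 440 for AC50.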
# [8] = AP1 Signaling Pathway (AID 357; active means well fitted curve in either direction with a large enough effect, not every such curve was filed as active;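 further: ME-180 reporter cells stimulated with EGF at its EC50 level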); details: ME-180 AP-1-bla reporter, EGF-induced, beta-lactamase ratio, 5 h; at 7.69 µM (top of the series) unless noted
# In short: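 Beta-lactamase reporter under AP-1 response element, ME-180 background. Stimulus: EC50 EGF. Compound exposure 5 h, 37 °C. Detection: CCF4, 2.5 h RT, 460/530 nm. Values: AC50 from titration.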
# [9] = target: Cytochrome P450 1A2 (Homo sapiens) (UniProt P05177); assay: p450-cyp1a2 (AID 410; calls by dose curve; further: potency means the concentration at half of the fitted maximal effect)
# Cytochrome P450 1A2 (Homo sapiens), sequence (P05177 whole entry, looked up): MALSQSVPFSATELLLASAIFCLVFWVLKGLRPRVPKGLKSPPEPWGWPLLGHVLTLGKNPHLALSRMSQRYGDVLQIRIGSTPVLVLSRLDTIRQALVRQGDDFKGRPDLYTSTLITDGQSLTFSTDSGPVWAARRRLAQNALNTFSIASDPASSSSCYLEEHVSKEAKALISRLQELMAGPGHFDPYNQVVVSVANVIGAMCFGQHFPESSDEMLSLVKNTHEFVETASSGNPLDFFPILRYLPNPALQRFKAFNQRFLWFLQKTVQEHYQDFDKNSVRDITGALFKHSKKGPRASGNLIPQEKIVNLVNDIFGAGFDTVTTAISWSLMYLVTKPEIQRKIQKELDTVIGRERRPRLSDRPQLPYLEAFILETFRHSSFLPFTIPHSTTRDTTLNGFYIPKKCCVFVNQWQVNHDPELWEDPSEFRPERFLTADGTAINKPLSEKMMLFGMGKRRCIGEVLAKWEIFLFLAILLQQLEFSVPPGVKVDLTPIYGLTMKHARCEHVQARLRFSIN
# In short: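 Human CYP1A2 (20nM) demethylated Luciferin-ME at its Km (100uM) in 100mM KPO4. After 10 min compound preincubation, NADPH regeneration ran the reaction 60 min at room temperature. Luciferin was read by luminescence, normalized to 57 uM furafylline.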
# [10] = NFAT Signaling Pathway (AID 444; active means well fitted curve in either direction with a large enough effect, not every such curve was filed as active;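 further: carbachol stimulus at about its EC50 of 1 µM final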); details: Jurkat NFAT-bla M1, carbachol, beta-lactamase ratio, 5 h; at 7.69 µM (top of the series) unless noted
# In short: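 Jurkat cells with NFAT-driven β-lactamase reporter and co-expressed M1 receptor, stimulated with carbachol (final 1 uM, ~EC50), compound titration, 5 h at 37 °C. CCF4 loaded 1 h at RT; 460/530 nm ratio gave %activity and AC50.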
# [11] = Stat Signaling Pathway (AID 446; active means well fitted curve in either direction with a large enough effect, not every such curve was filed as active;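 further: ME-180 cervical cancer cells given 40 pM IL-6 alongside compound; SIE-controlled beta-lactamase reporter measured as 460/530 nm FRET emission ratio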)
# In short: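 ME-180 cells carrying a SIE-driven beta-lactamase reporter are stimulated with 40 pM IL-6 for 5 h at 37C in the presence of compound. The 460/530 nm FRET substrate ratio is read after 2.5 h at RT. Data are normalised to 300 pM IL-6 and to 125 nM JAK inhibitor controls.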
# [12] = target: Glucocorticoid receptor (Homo sapiens) (UniProt P04150); assay: GR-GFP Redistribution (AID 450;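 active means compounds whose dose series gives a full or clear partial fitted curve of increased nuclear translocation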; further: potency means the concentration at half of the fitted maximal effect); details: U2OS GR-GFP nuclear translocation, laser cytometry, 2 h
# Glucocorticoid receptor (Homo sapiens), sequence (P04150 whole entry, looked up, the tested form may be a part): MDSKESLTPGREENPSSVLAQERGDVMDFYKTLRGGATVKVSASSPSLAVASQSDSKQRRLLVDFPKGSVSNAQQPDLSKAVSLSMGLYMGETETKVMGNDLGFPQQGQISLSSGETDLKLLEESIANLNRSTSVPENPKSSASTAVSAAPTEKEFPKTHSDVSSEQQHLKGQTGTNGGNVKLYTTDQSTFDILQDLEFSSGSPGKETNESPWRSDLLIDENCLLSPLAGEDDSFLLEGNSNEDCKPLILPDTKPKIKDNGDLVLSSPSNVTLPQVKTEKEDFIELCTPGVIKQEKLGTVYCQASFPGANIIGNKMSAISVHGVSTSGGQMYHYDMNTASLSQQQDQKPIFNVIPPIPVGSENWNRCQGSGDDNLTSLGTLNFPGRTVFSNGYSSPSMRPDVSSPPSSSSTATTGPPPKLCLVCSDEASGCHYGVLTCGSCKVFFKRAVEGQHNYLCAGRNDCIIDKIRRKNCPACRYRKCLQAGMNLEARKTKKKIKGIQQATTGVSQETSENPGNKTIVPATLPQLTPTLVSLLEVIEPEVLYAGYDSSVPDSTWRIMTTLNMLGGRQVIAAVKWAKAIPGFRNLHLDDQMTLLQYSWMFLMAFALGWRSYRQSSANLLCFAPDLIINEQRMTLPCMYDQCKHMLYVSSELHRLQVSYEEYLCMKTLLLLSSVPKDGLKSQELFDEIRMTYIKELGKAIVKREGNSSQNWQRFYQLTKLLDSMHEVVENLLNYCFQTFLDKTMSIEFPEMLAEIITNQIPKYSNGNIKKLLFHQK
# [13] = target: Glucocorticoid receptor (Homo sapiens) (UniProt P04150); assay: GR-EFC Redistribution (AID 451; calls by dose curve; further: potency means the concentration at half of the fitted maximal effect); details: CHO-K1 GR-EFC translocation, beta-gal luminescence, 2 h
# In short: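 CHO-K1 cells expressing nuclear EA and GR-ED fragments of b-gal; compounds titrated up to 46 uM final, 2 h at 37 C. GR nuclear translocation read as complemented b-gal luminescence after 1 h RT detection.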
# [14] = target: Mitogen-activated protein kinase 10 (Mus musculus) (UniProt Q61831); assay: JNK3 AlphaScreen Assay (AID 530; active means well fitted curve in either direction with a large enough effect, not every such curve was filed as active;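 further: kinase came from lysate of stimulated human HepG2 cells; signal reports phosphorylation of biotinylated GST-cJun 1-79 at Ser73 with 10 µM ATP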)
# In short: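 qHTS format: compounds tested as titrations against IL-1beta/TNF-alpha-activated HepG2 lysate JNK3 with biotin-GST-cJun substrate and 10 uM ATP at room temperature. Loss of anti-phospho-cJun AlphaScreen signal indicates inhibition.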
# [15] = target: Cytochrome P450 3A4 (Homo sapiens) (UniProt P08684); assay: qHTS Assay for Activators of Cytochrome P450 3A4 (AID 885); further: nearly all actives have a fitted effect of over 65% in size
# Cytochrome P450 3A4 (Homo sapiens), sequence (P08684 whole entry, looked up): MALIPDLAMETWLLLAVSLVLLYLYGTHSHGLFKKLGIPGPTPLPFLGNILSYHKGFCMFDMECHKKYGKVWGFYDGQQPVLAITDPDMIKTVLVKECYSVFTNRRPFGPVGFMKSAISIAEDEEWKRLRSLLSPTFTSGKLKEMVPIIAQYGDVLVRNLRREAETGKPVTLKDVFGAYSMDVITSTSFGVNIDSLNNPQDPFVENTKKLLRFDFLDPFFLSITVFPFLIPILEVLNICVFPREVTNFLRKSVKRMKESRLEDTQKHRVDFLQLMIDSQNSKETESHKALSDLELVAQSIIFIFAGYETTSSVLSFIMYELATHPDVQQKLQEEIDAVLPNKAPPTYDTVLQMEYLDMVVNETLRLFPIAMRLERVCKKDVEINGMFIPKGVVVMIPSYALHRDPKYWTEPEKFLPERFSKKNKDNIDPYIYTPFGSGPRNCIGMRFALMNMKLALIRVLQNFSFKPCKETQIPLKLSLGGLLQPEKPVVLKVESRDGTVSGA
# In short: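 Human CYP3A4 (20 nM) with Luciferin-PPXE at 25 uM (its KM) in 200 mM KPO4; 10 min compound preincubation, then NADPH regeneration and 60 min reaction at RT. Luciferin read by luminescence; normalized to 57 uM ketoconazole full inhibition.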
# [16] = target: Tumor susceptibility gene 101 protein (Homo sapiens) (UniProt Q99816); assay: qHTS Assay for Iinhibitors of HIV-1 Budding by Blocking the Interaction of PTAP/TSG101: Hit Validation (AID 651600); further: nearly all actives have a fitted effect of over 70% in size
# Tumor susceptibility gene 101 protein (Homo sapiens), sequence (Q99816 whole entry, looked up): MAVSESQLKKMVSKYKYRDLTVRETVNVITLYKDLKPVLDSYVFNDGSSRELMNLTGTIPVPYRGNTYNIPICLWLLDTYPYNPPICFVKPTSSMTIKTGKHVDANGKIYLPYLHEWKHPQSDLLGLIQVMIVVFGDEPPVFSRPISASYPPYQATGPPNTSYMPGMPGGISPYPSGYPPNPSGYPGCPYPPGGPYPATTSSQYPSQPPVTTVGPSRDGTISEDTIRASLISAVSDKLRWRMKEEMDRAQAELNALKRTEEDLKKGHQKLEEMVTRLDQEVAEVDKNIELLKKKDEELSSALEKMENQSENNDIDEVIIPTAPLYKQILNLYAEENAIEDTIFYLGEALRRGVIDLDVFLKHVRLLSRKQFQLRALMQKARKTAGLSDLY
# In short: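 Measuring PTAP–Tsg101 interaction by FP: protein at 10 uM and fluorescent peptide at 50 nM (final), buffer 10 mM HEPES pH 7.5 with 0.15 M NaCl, 3 mM EDTA, 0.1 mM TCEP, 0.01% Tween 20; 20 min incubation, r.t.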
# [17] = target: Cytochrome P450 3A4 (Homo sapiens) (UniProt P08684); assay: qHTS Assay for Inhibitors and Substrates of Cytochrome P450 3A4 (AID 884); further: potency means the concentration at half of the fitted maximal effect; nearly all actives have a fitted effect of over 50% in size
# In short: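 20 nM human CYP3A4 with 25 uM Luciferin-PPXE (at KM) in 200 mM KPO4, preincubated 10 min with compound; NADPH regeneration started a 60 min RT reaction. Luciferin detected by luminescence, normalized to 57 uM ketoconazole as full inhibition.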
# [18] = Confirmation and Secondary Assay for Modulators of Hemoglobin Beta Chain Splicing at IVS2 654 locus (AID 910);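 further: HeLa cells stably carrying EGFP split by mutant beta-globin IVS2-654 intron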
# In short: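 HeLa cells stably expressing EGFP interrupted by β-globin IVS2-654 intron, seeded overnight in Opti-MEM/2% FCS, then treated 2 days at 37 °C. Restored splicing read as total peak GFP intensity per well by laser scanning cytometry (488 nm excitation, 500–520 nm emission); 500 nM antisense PNA as control.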
# [19] = Confirmation and Secondary Assay for Modulators of Hemoglobin Beta Chain Splicing at IVS2 705 locus (AID 930);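 further: HeLa cells stably expressing the EGFP-705 splicing reporter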
# In short: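 HeLa cells stably carrying EGFP interrupted by mutant beta-globin IVS2-705 intron (CMV-driven) were seeded at 500 cells/well, treated next day with compound for 2 days at 37C; corrected splicing restores EGFP, read as total peak GFP intensity per well.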
structure (smiles),measurement,setting,value
COc1cc(/C=C(\C#N)C(=O)Nc2ccccc2C(=O)O)cc(Cl)c1OC,Potency,[1],inactive
same,Potency,[2],inactive
same,Potency,[3],inactive
same,Potency,[4],inactive
Nc1ccc(N2CCCCC2)c2nonc12,Potency,[1],inactive
same,activation,[2],"-6.41% [at 17.1 µM, percent relative to cAMP agonist control]"
same,Potency,[3],inactive
same,activation,[4],6.94% [at 30.8 µM]
Cc1ccc(/C=C2/SC(=S)N(c3ccc(S(=O)(=O)Nc4nccs4)cc3)C2=O)cc1,Potency,[1],inactive
same,Potency,[2],inactive
same,Potency,[5],inactive
C=C1CCC(O)C/C1=C\C=C1/CCCC2(C)C1CCC2C(C)/C=C/C(C)C(C)C (stereo not drawn),outcome,[6],inactive
same,Potency,[1],inactive
same,Potency,[2],inactive
same,Potency,[3],inactive
CC1CN(C(=O)c2ccc(-c3cccc(C(F)(F)F)c3)o2)CC(C)O1 (stereo not drawn),Potency,[1],inactive
same,activation,[2],"6.74% [at 17.1 µM, percent relative to cAMP agonist control]"
same,Potency,[3],inactive
same,activation,[4],1.55% [at 30.8 µM]
CC(C)(C)Cc1c(-c2ccco2)nc2ccc(Cl)cn12,Potency,[1],inactive
same,activation,[2],"1.87% [at 17.1 µM, percent relative to cAMP agonist control]"
same,Potency,[3],inactive
same,activation,[4],3.65% [at 30.8 µM]
Nc1ccc(C(=O)N2CCN(S(=O)(=O)c3ccc(Cl)s3)CC2)cc1[N+](=O)[O-],Potency,[1],inactive
same,Potency,[2],inactive
same,Potency,[5],inactive
CN(C)c1ncc2ncc(=O)n(Cc3cccs3)c2n1,Potency,[7],> 11.4 µM
same,"activity change, negative = inhibition",[8],-12.8%
same,Potency,[9],1.58 µM (active)
same,"activity change, negative = inhibition",[10],-18.4%
same,outcome,[11],inactive
same,Potency,[12],> 9.22 µM
same,Potency,[13],> 46 µM
same,Potency,[14],inactive
same,outcome,[15],inactive
same,Potency,[1],inactive
same,Potency,[2],inactive
same,Potency,[3],39.3 µM (active)
O=C(NC1(O)C(=O)c2ccccc2C1=O)c1c(Cl)cccc1Cl,Potency,[1],inactive
same,Potency,[2],inactive
same,Potency,[5],inactive
C=CCn1c(SCC(=O)NC(N)=O)nnc1-c1cc2c(s1)CCC(CC)C2 (stereo not drawn),Potency,[1],inactive
same,Potency,[2],inactive
same,Potency,[3],inactive
same,Potency,[4],inactive
Cc1c2ccccc2nc2c(F)c(NC(C)C)c(F)c(F)c12,Potency,[16],inactive
same,Potency,[1],inactive
same,Potency,[2],inactive
same,Potency,[3],inactive
COc1cc(OC)cc(-c2cc3ccc(OC)cc3cn2)c1,Potency,[1],inactive
same,Potency,[2],inactive
same,Potency,[3],30.1 µM (active)
same,Potency,[4],inactive
O=C(Cc1c(Sc2ccccc2)c2ccccc2n1Cc1ccccc1)NCCO,Potency,[1],inactive
same,Potency,[2],inactive
same,Potency,[5],inactive
O=C(c1cc(C(F)(F)F)cc(C(F)(F)F)c1)N1CCC2(CCCN(c3ncccn3)C2)CC1,Potency,[7],> 11.4 µM
same,"activity change, negative = inhibition",[8],-18.2%
same,Potency,[9],31.6 µM (active)
same,outcome,[11],inactive
same,Potency,[13],> 46 µM
same,Potency,[14],inactive
same,outcome,[15],inactive
same,Potency,[1],inactive
same,Potency,[2],inactive
same,Potency,[3],44.1 µM (active)
CCCC[C@@H]1C[C@H]1[C@@H](NC(=O)c1ccco1)c1ccc(Cl)cc1,Potency,[1],inactive
same,Potency,[2],inactive
same,Potency,[3],inactive
same,Potency,[4],inactive
O=C(O)c1cccc(Nc2ccc([N+](=O)[O-])c3nonc23)c1,Potency,[1],inactive
same,Potency,[2],inactive
same,Potency,[3],inactive
same,Potency,[4],inactive
CCN(Cc1ccccc1)S(=O)(=O)c1cc2c3c(c1)CCN3C(=O)CC2,Potency,[1],inactive
same,activation,[2],"0.922% [at 17.1 µM, percent relative to cAMP agonist control]"
same,Potency,[3],inactive
same,activation,[4],-5.83% [at 30.8 µM]
Cn1c(/C(C#N)=C/c2ccc(-c3ccc(S(N)(=O)=O)cc3)o2)nc2ccccc21,Potency,[16],inactive
same,Potency,[1],inactive
same,Potency,[2],inactive
same,Potency,[3],95.3 µM (active)
O=C1C(=Cc2cn(-c3ccccc3)nc2-c2ccc(OCc3ccc(Cl)cc3)cc2)SC(=S)N1CCS(=O)(=O)O,Potency,[1],inactive
same,Potency,[2],inactive
same,Potency,[5],inactive
COc1cccc(C(=O)/C=C/c2ccc(OCC#N)c(OC)c2)c1,Potency,[1],inactive
same,activation,[2],"0% [at 17.1 µM, percent relative to cAMP agonist control]"
same,Potency,[3],inactive
same,activation,[4],12.6% [at 30.8 µM]
Cc1cc(C)c(Cn2cnc3ccccc32)c(C)c1,Potency,[1],inactive
same,Potency,[2],inactive
same,Potency,[5],inactive
Cc1cc(C)cc(N(CC(=O)Nc2ccc(C(F)(F)F)cc2)S(=O)(=O)c2c(C)[nH]c(=O)[nH]c2=O)c1,Potency,[1],inactive
same,Potency,[2],inactive
same,Potency,[3],inactive
same,Potency,[4],inactive
O=c1c(O)c(-c2ccccc2)oc2ccc3occc3c12,Potency,[17],3.16 µM (active)
same,outcome,[15],inactive
same,Potency,[18],inactive
same,Potency,[19],inactive
same,Potency,[1],inactive
same,Potency,[2],inactive
same,Potency,[3],5.55 µM (active)
